The values below come from paper PMC7862700, “An all-to-all approach to the identification of sequence-specific readers for epigenetic DNA modifications on cytosine”.

Experiment in all cases: DAPPL (digital affinity profiling via proximity ligation, sequencing); 10 mM Tris-HCl pH 7.5, 50 mM NaCl, 1 mM DTT, 4% glycerol, room temperature, 30 min; GST-TFs on glutathione beads, 16-mer random dsDNA library, 0.1% formaldehyde crosslink after washing; high values mean tight binding
Settings in all cases: protein: recombinant; tags: N-terminal GST; dsDNA, one strand shown

One test deals with T1, FLI1 (Homo sapiens, UniProt Q01543 1-452).
T1 sequence: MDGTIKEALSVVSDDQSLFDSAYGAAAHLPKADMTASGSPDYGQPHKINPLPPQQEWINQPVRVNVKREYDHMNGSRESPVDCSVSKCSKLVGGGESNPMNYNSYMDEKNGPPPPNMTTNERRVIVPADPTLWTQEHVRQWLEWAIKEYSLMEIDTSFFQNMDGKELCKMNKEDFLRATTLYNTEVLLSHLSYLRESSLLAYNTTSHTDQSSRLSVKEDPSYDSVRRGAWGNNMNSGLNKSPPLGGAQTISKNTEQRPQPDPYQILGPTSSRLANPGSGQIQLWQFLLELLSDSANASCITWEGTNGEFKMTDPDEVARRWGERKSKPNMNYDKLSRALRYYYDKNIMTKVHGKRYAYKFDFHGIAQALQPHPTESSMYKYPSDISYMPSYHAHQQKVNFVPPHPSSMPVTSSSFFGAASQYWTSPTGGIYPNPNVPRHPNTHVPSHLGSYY
In short, it runs like this: (§1)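 Pools were built from human transcription factors expressed in yeast as GST fusions, captured on glutathione beads and DNA-barcoded, along with a tag-only sample. Incubation with 200 nmole of a 16-mer random double-stranded DNA library lasted 30 min at room temperature in Tris/NaCl/DTT/glycerol buffer, and was followed by washing, 0.1% formaldehyde crosslinking, proximity ligation, PCR amplification and Illumina NextSeq500 sequencing. Binding signal is the quotient of each hexamer's read frequency for a factor and its frequency for the tag-only sample.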

The target in another test is T2, ELK1 (Homo sapiens, UniProt P19419 1-428).
T2 sequence: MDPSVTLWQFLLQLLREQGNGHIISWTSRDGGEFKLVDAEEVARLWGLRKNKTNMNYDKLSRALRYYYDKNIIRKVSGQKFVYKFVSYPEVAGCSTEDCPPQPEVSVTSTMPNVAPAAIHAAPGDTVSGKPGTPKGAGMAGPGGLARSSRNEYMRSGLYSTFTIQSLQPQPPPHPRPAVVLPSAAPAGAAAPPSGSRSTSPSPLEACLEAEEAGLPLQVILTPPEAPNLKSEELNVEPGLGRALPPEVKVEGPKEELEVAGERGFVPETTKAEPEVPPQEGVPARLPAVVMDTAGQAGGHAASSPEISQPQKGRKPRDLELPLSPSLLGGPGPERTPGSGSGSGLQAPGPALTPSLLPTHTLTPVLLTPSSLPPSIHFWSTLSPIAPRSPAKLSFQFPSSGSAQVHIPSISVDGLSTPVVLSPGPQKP
In short, it runs like this: as §1

A further test concerns the target T3, GABPA (Homo sapiens, UniProt Q06546 1-454).
T3 sequence: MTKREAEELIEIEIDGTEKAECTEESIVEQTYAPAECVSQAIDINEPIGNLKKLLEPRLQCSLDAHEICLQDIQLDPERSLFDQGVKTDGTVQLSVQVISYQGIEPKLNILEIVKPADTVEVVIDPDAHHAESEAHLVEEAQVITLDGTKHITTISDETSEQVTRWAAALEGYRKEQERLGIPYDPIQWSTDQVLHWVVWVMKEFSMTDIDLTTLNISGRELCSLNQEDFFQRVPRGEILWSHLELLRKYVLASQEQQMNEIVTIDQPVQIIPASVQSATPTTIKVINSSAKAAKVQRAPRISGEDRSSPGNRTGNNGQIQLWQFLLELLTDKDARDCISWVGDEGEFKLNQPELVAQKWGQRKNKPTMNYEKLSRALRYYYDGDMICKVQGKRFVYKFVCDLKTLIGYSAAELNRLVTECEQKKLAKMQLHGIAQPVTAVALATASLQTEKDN
In short, it runs like this:
as §1

Another test addresses T4, ERG (Homo sapiens, UniProt P11308 1-479).
T4 sequence: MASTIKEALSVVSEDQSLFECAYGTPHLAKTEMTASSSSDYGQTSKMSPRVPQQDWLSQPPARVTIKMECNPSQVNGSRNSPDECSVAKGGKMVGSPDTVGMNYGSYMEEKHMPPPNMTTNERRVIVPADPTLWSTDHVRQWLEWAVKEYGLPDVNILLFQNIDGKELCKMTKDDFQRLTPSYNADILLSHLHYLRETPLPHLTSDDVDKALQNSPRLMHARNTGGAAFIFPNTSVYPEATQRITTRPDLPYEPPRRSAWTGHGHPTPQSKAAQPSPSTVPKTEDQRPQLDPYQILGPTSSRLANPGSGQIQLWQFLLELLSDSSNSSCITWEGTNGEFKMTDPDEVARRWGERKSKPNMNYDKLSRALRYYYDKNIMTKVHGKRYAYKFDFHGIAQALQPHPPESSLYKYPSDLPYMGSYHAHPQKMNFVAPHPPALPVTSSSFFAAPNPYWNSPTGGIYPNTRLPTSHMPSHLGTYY
In short, it runs like this:
as §1

Another test addresses ELF1 (Homo sapiens, UniProt P32519 1-619). In a few lines:
as §1

A further test concerns the target T5, EHF (Homo sapiens, UniProt Q9NZC4 1-300).
T5 sequence: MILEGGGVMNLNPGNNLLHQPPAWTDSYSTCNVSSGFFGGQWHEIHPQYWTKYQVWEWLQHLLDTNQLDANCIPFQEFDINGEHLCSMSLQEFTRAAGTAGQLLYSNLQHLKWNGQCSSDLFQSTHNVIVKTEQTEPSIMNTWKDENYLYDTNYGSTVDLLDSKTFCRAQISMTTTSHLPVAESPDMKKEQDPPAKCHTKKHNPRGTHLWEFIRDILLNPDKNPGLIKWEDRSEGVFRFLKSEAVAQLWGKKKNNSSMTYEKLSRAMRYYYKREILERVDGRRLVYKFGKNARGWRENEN
In short, it runs like this: as §1

The next test has as its target SPI1 (Homo sapiens, UniProt P17947 1-270). In short, it runs like this:
as §1

Another test concerns the target SPIB (Homo sapiens, UniProt Q01892 1-262). In a few lines: as §1
The target in the next test is T6, ELK3 (Homo sapiens, UniProt P41970 1-407).
T6 sequence: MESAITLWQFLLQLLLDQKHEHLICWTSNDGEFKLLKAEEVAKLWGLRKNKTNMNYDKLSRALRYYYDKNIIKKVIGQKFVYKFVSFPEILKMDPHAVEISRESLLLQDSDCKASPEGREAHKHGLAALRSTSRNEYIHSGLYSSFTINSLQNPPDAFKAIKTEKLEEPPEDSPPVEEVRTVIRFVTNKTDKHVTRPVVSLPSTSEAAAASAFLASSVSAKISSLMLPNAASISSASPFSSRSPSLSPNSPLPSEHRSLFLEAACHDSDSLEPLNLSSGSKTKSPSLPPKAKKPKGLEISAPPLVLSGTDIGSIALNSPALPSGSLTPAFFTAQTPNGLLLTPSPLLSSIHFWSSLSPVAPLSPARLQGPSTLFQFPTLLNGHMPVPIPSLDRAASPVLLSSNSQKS
In a few lines:
as §1

Sequence of ELF1 (P32519 whole entry): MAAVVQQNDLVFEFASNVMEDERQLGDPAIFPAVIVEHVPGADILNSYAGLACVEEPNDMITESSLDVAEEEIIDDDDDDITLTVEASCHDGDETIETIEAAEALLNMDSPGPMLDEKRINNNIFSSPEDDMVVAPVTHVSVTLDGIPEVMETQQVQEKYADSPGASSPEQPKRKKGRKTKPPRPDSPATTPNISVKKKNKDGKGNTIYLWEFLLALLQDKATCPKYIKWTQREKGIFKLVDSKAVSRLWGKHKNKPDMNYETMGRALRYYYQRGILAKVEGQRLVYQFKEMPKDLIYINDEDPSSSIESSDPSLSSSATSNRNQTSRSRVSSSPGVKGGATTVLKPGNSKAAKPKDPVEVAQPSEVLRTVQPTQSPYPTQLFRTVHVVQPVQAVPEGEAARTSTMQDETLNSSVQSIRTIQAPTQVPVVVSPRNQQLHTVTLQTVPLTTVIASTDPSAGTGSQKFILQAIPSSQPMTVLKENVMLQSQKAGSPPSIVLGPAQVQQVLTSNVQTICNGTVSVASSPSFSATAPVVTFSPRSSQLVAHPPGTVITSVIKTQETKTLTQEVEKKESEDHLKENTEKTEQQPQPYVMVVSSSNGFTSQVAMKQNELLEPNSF
Sequence of SPIB (Q01892 whole entry): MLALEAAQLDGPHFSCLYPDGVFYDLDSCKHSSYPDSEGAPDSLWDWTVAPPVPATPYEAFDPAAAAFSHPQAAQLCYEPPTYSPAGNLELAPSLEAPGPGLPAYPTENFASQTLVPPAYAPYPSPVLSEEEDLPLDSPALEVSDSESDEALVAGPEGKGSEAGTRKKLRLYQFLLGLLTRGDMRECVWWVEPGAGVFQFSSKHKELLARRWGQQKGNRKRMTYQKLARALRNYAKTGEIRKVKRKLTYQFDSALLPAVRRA

On to ATTGGG, for which the binding signal was 1.23 fold enrichment (6-mer frequency, TF over GST control) in the test with FLI1; 1.24 fold enrichment (6-mer frequency, TF over GST control) with ELK1; 1.33 fold enrichment (6-mer frequency, TF over GST control) in the test with GABPA; 1.13 fold enrichment (6-mer frequency, TF over GST control) in the test with ERG; 1.21 fold enrichment (6-mer frequency, TF over GST control) in the test with ELF1; 1.24 fold enrichment (6-mer frequency, TF over GST control) with EHF. Further, the binding signal was 1.25 fold enrichment (6-mer frequency, TF over GST control) in the test with SPI1; 1.26 fold enrichment (6-mer frequency, TF over GST control) with SPIB; 1.17 fold enrichment (6-mer frequency, TF over GST control) in the test with ELK3.
Consider GCTACG, for which the binding signal was 1.29 fold enrichment (6-mer frequency, TF over GST control) with FLI1; 1.22 fold enrichment (6-mer frequency, TF over GST control) with ELK1; 1.11 fold enrichment (6-mer frequency, TF over GST control) with GABPA; 1.11 fold enrichment (6-mer frequency, TF over GST control) with ERG; 1.17 fold enrichment (6-mer frequency, TF over GST control) with ELF1; 1.19 fold enrichment (6-mer frequency, TF over GST control) with EHF. In addition, the binding signal with SPI1 is 1.04 fold enrichment (6-mer frequency, TF over GST control); with SPIB it was 1.16 fold enrichment (6-mer frequency, TF over GST control); with ELK3 it was 1.26 fold enrichment (6-mer frequency, TF over GST control).
Turning to GCTCGA, the binding signal in the test with FLI1 is 1.22 fold enrichment (6-mer frequency, TF over GST control); with ELK1, 1.12 fold enrichment (6-mer frequency, TF over GST control); with GABPA, 1.15 fold enrichment (6-mer frequency, TF over GST control); with ERG, 1.2 fold enrichment (6-mer frequency, TF over GST control); in the test with ELF1, 1.21 fold enrichment (6-mer frequency, TF over GST control); with EHF, 1.19 fold enrichment (6-mer frequency, TF over GST control). Moreover, the binding signal in the test with SPI1 was 1.22 fold enrichment (6-mer frequency, TF over GST control); in the test with SPIB, 1.24 fold enrichment (6-mer frequency, TF over GST control); with ELK3, 1.13 fold enrichment (6-mer frequency, TF over GST control).
With ACCCTC, the binding signal in the test with FLI1 is 1.2 fold enrichment (6-mer frequency, TF over GST control); with ELK1, 1.27 fold enrichment (6-mer frequency, TF over GST control); in the test with GABPA, 1.15 fold enrichment (6-mer frequency, TF over GST control); in the test with ERG, 1.1 fold enrichment (6-mer frequency, TF over GST control); with ELF1, 1.13 fold enrichment (6-mer frequency, TF over GST control); with EHF, 1.1 fold enrichment (6-mer frequency, TF over GST control). Also, the binding signal with SPI1 was 1.12 fold enrichment (6-mer frequency, TF over GST control); with SPIB, 1.14 fold enrichment (6-mer frequency, TF over GST control); with ELK3, 1.31 fold enrichment (6-mer frequency, TF over GST control).
Take AACGGC: the binding signal in the test with FLI1 is 1.08 fold enrichment (6-mer frequency, TF over GST control); in the test with ELK1 it was 1.13 fold enrichment (6-mer frequency, TF over GST control); with GABPA, 1.25 fold enrichment (6-mer frequency, TF over GST control); in the test with ERG, 1.18 fold enrichment (6-mer frequency, TF over GST control); with ELF1 it was 1.16 fold enrichment (6-mer frequency, TF over GST control); with EHF, 1.25 fold enrichment (6-mer frequency, TF over GST control). In addition, the binding signal with SPI1 is 1.2 fold enrichment (6-mer frequency, TF over GST control); with SPIB, 1.24 fold enrichment (6-mer frequency, TF over GST control); in the test with ELK3, 1.06 fold enrichment (6-mer frequency, TF over GST control).
As to GTCCTC, the binding signal with FLI1 is 1.15 fold enrichment (6-mer frequency, TF over GST control); in the test with ELK1 it was 1.22 fold enrichment (6-mer frequency, TF over GST control); with GABPA, 1.17 fold enrichment (6-mer frequency, TF over GST control); with ERG it was 1.21 fold enrichment (6-mer frequency, TF over GST control); with ELF1, 1.18 fold enrichment (6-mer frequency, TF over GST control); in the test with EHF it was 1.28 fold enrichment (6-mer frequency, TF over GST control). Also, the binding signal in the test with SPI1 was 1.25 fold enrichment (6-mer frequency, TF over GST control); in the test with SPIB, 1.21 fold enrichment (6-mer frequency, TF over GST control); with ELK3 it was 1.22 fold enrichment (6-mer frequency, TF over GST control).
For AAAGGG, the binding signal with FLI1 was 1.21 fold enrichment (6-mer frequency, TF over GST control); in the test with ELK1, 1.11 fold enrichment (6-mer frequency, TF over GST control); with GABPA it was 1.22 fold enrichment (6-mer frequency, TF over GST control); with ERG, 1.12 fold enrichment (6-mer frequency, TF over GST control); with ELF1 it was 1.09 fold enrichment (6-mer frequency, TF over GST control); in the test with EHF, 1.2 fold enrichment (6-mer frequency, TF over GST control). Besides, the binding signal with SPI1 is 1.68 fold enrichment (6-mer frequency, TF over GST control); with SPIB, 1.19 fold enrichment (6-mer frequency, TF over GST control); with ELK3 it was 1.1 fold enrichment (6-mer frequency, TF over GST control).
